PfHsp40 yeast = rescue of PfHsp40-mediated yeast toxicity; hit rate 0.68% among 340,000; AID 504582; S. cerevisiae expressing PfHsp40, growth rescue, ATP luminescence; growth rescue, % at 12.5 µM; in the data active = growth rescue above about 28%, passing the limit was not always enough; inconclusive = no clear call, values can overlap the other calls;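 note: yeast W303a lacking pdr1 and pdr3 grown in galactose medium; growth measured after three days at 30 °C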
DUSP3 inh = DUSP3 (human) phosphatase inhibition | P51452 | recombinant VHR phosphatase, pNPP absorbance | inhibition, % at 13.3 µM | hit rate 0.52% among 290,000 | AID 1654; in the data active = inhibition above about 50%
Target sequence (P51452 whole entry, looked up): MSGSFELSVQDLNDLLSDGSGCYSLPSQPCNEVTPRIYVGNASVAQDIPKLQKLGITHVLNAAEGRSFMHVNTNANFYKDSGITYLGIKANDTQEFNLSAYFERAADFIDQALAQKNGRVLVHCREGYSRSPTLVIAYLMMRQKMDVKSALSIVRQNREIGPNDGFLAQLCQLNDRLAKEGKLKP
BJeLR lethal = BJeLR cell viability loss | BJeLR (HRASV12) viability, CellTiter-Glo ATP luminescence, 48 h | inhibition, % (test concentration not listed) | hit rate 0.17% among 300,000; in the data active = inhibition above about 50%; inconclusive = no clear call, values can overlap the other calls
MazF activator = activators of E. coli MazEF toxin-antitoxin RNase; P0AE70; FAM/BHQ RNA-DNA oligo cleavage fluorescence, 5 h; activation, % at 20 µM; hit rate 0.32% among 350,000; in the data active = activation above about 50%
Target sequence (P0AE70 whole entry, looked up): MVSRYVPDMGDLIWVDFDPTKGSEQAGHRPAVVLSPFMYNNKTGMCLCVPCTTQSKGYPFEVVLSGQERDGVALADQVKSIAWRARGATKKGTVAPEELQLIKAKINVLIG
PrPC TRFRET = cell surface PrPC inhibition, primary TR-FRET screen; P04156; TR-FRET read-out; inhibition, % at 13.8 µM; hit rate 0.43% among 370,000; in the data active = inhibition above about 24%; note: 0% = median of the test wells and 100% = reference compound wells
PrP UTR inh = inhibition of PrP 5' UTR reporter expression. inhibition, % (no concentration beside the values). cell-based PrP 5' UTR mRNA reporter, plate reader. hit rate 0.35% among 340,000; in the data active = inhibition above about 52%; note: 0 = median of the neutral control wells
PrP 5UTR single = prion 5' UTR mRNA inhibition, cherry-pick retest. AID 504592. cell-based prion protein 5' UTR reporter, plate reader. hit rate 48% among 1,100. inhibition, % at 2.5 µM. shares compounds with PrP UTR inh; in the data active = inhibition above about 54%; inconclusive = no clear call, values can overlap the other calls
Numbers without * were called inactive; i = inactive; ? = inconclusive; . = not tested or not shown. An excerpt weighted towards active compounds, which were near 2.1% of everything screened.

SMILES	PfHsp40 yeast	DUSP3 inh	BJeLR lethal	MazF activator	PrPC TRFRET	PrP UTR inh	PrP 5UTR single
COC(=O)c1c(NC(=O)Cc2ccccc2)sc2c1CCN(C(C)C)C2	0.0	25.2	-15.1	5.2	1.5	-1.7	.
CCOc1ccc(OCC(=O)Nc2nccs2)cc1	-0.1	36.1	36.5	-7.2	.	57.9*	37.2
Cc1nnsc1C(=O)N/N=C/c1ccccc1	-0.9	-6.1	-6.5	5.5	0.3	-2.6	.
CCc1nnc(NC(=O)CCC(=O)N2CCN(Cc3cc(F)ccc3OC)CC2)s1	1.3	10.7	2.3	2.1	4.2	-12.6	.
COC(=O)Cc1c(O)ccn(Cc2ccc(OC)c(OC)c2)c1=O	-0.9	26.4	-0.1	-2.0	1.8	63.0*	-8.1
CCOc1ccc(Nc2nc(N)c3ccccc3n2)cc1	-6.5	1.0	37.6	2.1	5.0	56.1*	41.2
COc1ccc(NS(=O)(=O)c2ccc(N3CCCC3=O)cc2)cn1	-0.6	11.5	1.9	9.9	6.4	-32.8	.
C=CCN1C(=O)[C@H](CC(=O)NCc2cccs2)[C@@]2(C(=O)OCC)CCCC=C12	.	.	.	.	0.7	.	.
Cc1ccc(-c2cc(C(F)F)n3ncc(C(=O)N4CCCCC4c4cccnc4)c3n2)cc1 (configuration not stated)	1.7	3.0	-9.4	4.2	-7.7	-4.9	.
O=C(Nc1ccc2c(c1)OCO2)Nc1ccc2c(c1)OCO2	-0.2	-12.3	12.1	2.4	9.1	-46.2	.
O=C(NC(=S)Nn1cnnc1)c1ccccc1Cl	-1.4	10.2	3.9	5.0	-4.8	78.3*	-6.3
COc1cc(-c2noc(C)c2-c2ccc(N(C)C)nc2)cc(OC)c1OC	-0.2	28.3	41.2	3.3	2.7	66.6*	89.9*
Cc1cc(C)cc(Cn2c3ccc(NC(=O)NCCc4cccs4)cc3c(=O)n2C)c1	.	.	.	.	15.1	.	.
CC(/C=C1\SC(=O)N(CCCC(=O)O)C1=O)=C\c1ccccc1	-1.0	-10.4	1.2	-4.3	-1.1	83.2*	86.3*
CCCCN1C=CC(=C2C(=O)c3ccccc3C2=O)C=C1	-3.6	1.7	65.1*	-13.4	-28.6	86.9*	91.8*
CCc1ccc(/C=C2\SC(=S)N(CCCC(=O)Nc3ccccn3)C2=O)cc1	1.1	21.9	-9.5	-90.0	-1.6	57.2*	55.1*
CN(C)C(=O)CCc1ccc2c3c([nH]c2c1)[C@]1(CCC2CCCC2)[C@@H](C(=O)N2CCOCC2)C[C@H](CC(=O)NCCN2CCOCC2)C(=O)N1CC3	0.3	.	.	3.6	9.4	-10.9	.
COc1ccc(CN2CC(=O)N(c3ccc(Cl)cc3)C2=S)cc1OC	0.2	-7.6	7.6	3.0	8.9	-12.6	.
COc1cccc2c1C(CO)N1C(C#N)C3CC(C(=O)O)C(C1C2)N3C (configuration not stated)	-1.0	19.4	.	-6.0	-4.2	69.3*	75.0*
O=C(NCc1ccco1)c1ccc2c(c1)N(Cc1ccccc1)C(=O)CS2=O (configuration not stated)	0.4	16.3	1.4	7.3	3.9	60.8*	15.4
COc1ccc(OCC(=O)NC(=S)Nc2ccc(S(=O)(=O)Nc3cc(C)on3)cc2)cc1	-0.2	4.4	13.4	7.4	-4.7	-35.5	.
CC[C@]12c3[nH]c4ccccc4c3CCN1C(=O)C(CC(=O)NCCc1ccccn1)C[C@@H]2C(=O)N1CCN(C(=O)c2ccco2)CC1 (some centres not stated)	0.9	.	.	-14.1	3.0	66.9*	-17.9
CCCCNC(=O)c1ccc(S(=O)(=O)c2ccc(Cl)cc2)c(NC(C)=O)c1	0.7	35.5	2.9	4.5	5.9	-10.1	.
Cn1nnc2cc(C(=O)NC3CCCCC3)ccc21	-1.1	10.8	0.0	9.0	-2.1	75.3*	82.9*
COc1cc(-c2noc(C)c2/C=C/c2cccc([N+](=O)[O-])c2)cc(OC)c1OC	-0.5	-18.3	15.4	-9.8	9.4	57.7*	70.9*
SMILES	PfHsp40 yeast	DUSP3 inh	BJeLR lethal	MazF activator	PrPC TRFRET	PrP UTR inh	PrP 5UTR single
O=C(c1ccc(OC2CCN(CCO)CC2)cc1)N1CCCC1	0.0	18.8	-2.5	-1.2	.	-16.4	.
CN(C)c1ccc(Nc2nc(N)c3ccccc3n2)cc1	-5.6	-0.5	32.8	7.4	13.9	77.4*	62.1*
Cc1cc(-c2n[nH]c(=S)n2-c2ccc(F)cc2)nn1C	5.8	-12.3	-3.5	7.9	3.5	-15.4	.
Cn1cc([C@]2(O)C(=O)N(c3ccccc3)c3ccccc32)c2ccccc21	.	.	.	.	-2.0	.	.
Cc1cc(C)nc(N/N=C2/CCCC/C2=C\c2ccccc2)n1	-1.5	17.4	-2.0	9.6	2.7	-35.3	.
CC1CCc2[nH]c3ccc(C(=O)O)cc3c2C1 (configuration not stated)	2.8	16.5	-1.7	3.2	7.0	-16.9	.
COc1cccc(NC(=O)CSc2nnc(-c3cc(C)n(-c4ccccc4)c3C)o2)c1	10.2	35.6	7.6	-6.0	2.3	56.9*	24.2
COc1ccc(Nc2nc(-c3c(C)nc4ncccn34)cs2)cc1	0.5	26.1	.	2.2	-0.3	65.5*	86.9*
COc1ccc(OC)c(S(=O)(=O)N2Cc3ccccc3CC2C(=O)Nc2nccs2)c1 (configuration not stated)	-0.5	-14.8	.	0.4	-1.1	68.7*	-32.6
CS(=O)(=O)Nc1ccccc1C(=O)NCC1(N2CCCCC2)CCCCC1	0.0	10.2	-1.4	3.3	2.8	67.0*	-4.3
CC(=O)c1ccc(NC(=O)CN2CCN(S(=O)(=O)c3ccc4c(c3)OCCO4)CC2)cc1	.	.	.	0.5	4.3	.	.
C/C(=N\NC(=O)c1n[nH]c2c1CCC2)c1cccs1	-1.5	-6.7	24.4	5.3	-2.6	75.9*	73.0*
Cc1ccc2nc(C(C)(C)C)c(Cc3ccccc3C(F)(F)F)n2c1	.	.	.	.	1.5	.	.
CC(=Nc1ccccc1)C1=C(O)C(Cc2ccc(O)cc2)NC1=O (configuration not stated)	-1.1	.	.	0.9	7.2	53.8*	89.0*
COc1ccc(CC(=O)OCC(=O)N2CCN(S(=O)(=O)c3ccc(C)cc3C)CC2)cc1	-2.0	.	.	-3.9	-3.5	88.5*	-12.2
O=C(/C=C/c1ccccc1Cl)c1ccc(O)cc1	?	31.5	7.9	-12.8	-1.3	-30.0	.
